This is an account of results in PubChem BioAssay (NCI).

SMILES strings stand for the structures. About 83,000 compounds went through this panel and 20% of them were active in at least one assay; those are over-represented in the sample as a whole.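 Single-dose data. Exposure time 48 hours. Values below 10 considered active.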 Unmarked numbers belong to inactive results. The source made the active and inactive calls.

Among the test systems are T-47D breast; BT-549 breast; MDA-MB-435 melanoma; SW-620 colon; MCF7 breast; HCT-116 colon; HCC-2998 colon; KM12 colon.
Holding throughout (assay): NCI-60 one-dose screen, 48 h (100 = growth as untreated, 0 = no growth, -100 = all killed)
Holding throughout (conditions): 10 µM unless noted

As to `O=[N+]([O-])c1cccc(-c2nc(-c3ccc(Cl)cc3Cl)cn2-c2ccccc2)c1`, the growth in the experiment on T-47D breast is 15.6%; in the experiment on BT-549 breast, 176%; with MDA-MB-435 melanoma, -39.5% (active); with SW-620 colon, -52.4% (active); in the experiment with MCF7 breast it was 20.7%; in the experiment with HCT-116 colon, -93.2% (active). In addition, the growth in the experiment on HCC-2998 colon is -1.15% (active); with KM12 colon, -64.4% (active).
With `COc1ccc(Cn2nc(-c3ccccc3)c3c2CCc2cnoc2-3)cc1`, the growth with T-47D breast was 43.4%; in the experiment with BT-549 breast it was 82.1%; in the experiment with MDA-MB-435 melanoma, 28.4%; with SW-620 colon, 83.2%; in the experiment on MCF7 breast, 72.6%; in the experiment on HCT-116 colon, 65.4%. Besides, the growth with HCC-2998 colon is 67.4%; in the experiment on KM12 colon, 56.8%.
On to `S=c1[nH]cccc1-c1nnc2n1Nc1nc3ccc(Cl)cc3cc1CS2`, for which the growth was 89.5% in the experiment with T-47D breast; 96.3% in the experiment on BT-549 breast; 103% with MDA-MB-435 melanoma; 98.8% with SW-620 colon; 86.5% in the experiment on MCF7 breast; 86.6% in the experiment on HCT-116 colon. Moreover, the growth in the experiment on HCC-2998 colon was 106%; in the experiment on KM12 colon, 104%.
With `COc1ccc(C(=O)c2cc3c(N)c(C(=O)Nc4cccc(OC)c4)sc3nc2C)cc1`, the growth with T-47D breast was 62.6%; with BT-549 breast, 45.6%; with MDA-MB-435 melanoma, -14.3% (active); in the experiment with SW-620 colon, 30.1%; in the experiment with MCF7 breast, 23.4%; with HCT-116 colon, 11.1%. Also, the growth with HCC-2998 colon is 19.5%; with KM12 colon, 20.9%.
As to `CCCCCCOc1ccc(C(=N)N(CCCC)CCCC)c2ccccc12`, the growth in the experiment on T-47D breast is -65.5% (active); in the experiment on BT-549 breast, -94.6% (active); in the experiment on MDA-MB-435 melanoma it was -89.5% (active); with SW-620 colon, -61.3% (active); in the experiment on MCF7 breast, -74.8% (active); in the experiment with HCT-116 colon, -99.2% (active). The growth is -98% (active) in the experiment on HCC-2998 colon and -90.3% (active) with KM12 colon.
With `O=c1nc2n(nc1/C=C/c1ccco1)CC(c1ccc(Cl)cc1)=NN2`, the growth is 49.7% in the experiment with T-47D breast; 84.1% with BT-549 breast; 110% in the experiment with MDA-MB-435 melanoma; 102% in the experiment with SW-620 colon; 22.2% with MCF7 breast; 99% with HCT-116 colon. Also, the growth was 110% with HCC-2998 colon and 115% in the experiment on KM12 colon.
For the compound `CCNNC(=O)[C@@H]1[C@H](c2cc(OC)c(OC)c(OC)c2)c2cc3c(cc2[C@H](O)[C@H]1CO)OCO3`, the growth in the experiment with T-47D breast is 80.6%; in the experiment with BT-549 breast it was -27.2% (active); in the experiment with MDA-MB-435 melanoma it was -26.9% (active); in the experiment on SW-620 colon, 20.5%; in the experiment with MCF7 breast, 10.2%; in the experiment with HCT-116 colon, 0.945% (active). Moreover, the growth in the experiment with HCC-2998 colon is 6.02% (active); with KM12 colon, -5.82% (active).
As for `C=C(C)[C@@H]1CC[C@]2(C(=O)NCC(=O)OC)CC[C@]3(C)[C@H](CC[C@@H]4[C@@]5(C)Cc6c([nH]c7ccccc67)C(C)(C)[C@@H]5CC[C@]43C)[C@@H]12`, the growth is 47.7% in the experiment on T-47D breast; 81.3% in the experiment with BT-549 breast; 90% in the experiment with MDA-MB-435 melanoma; 83% with SW-620 colon; 63.5% with MCF7 breast; 42% with HCT-116 colon. The growth in the experiment with HCC-2998 colon is 103%; in the experiment with KM12 colon it was 79.2%.
On to `COc1cnccc1-c1nc2ccc3[nH]ncc3c2c2c1CCCC2`, for which the growth with T-47D breast is 68.4%; in the experiment with BT-549 breast, 43.3%; in the experiment on MDA-MB-435 melanoma, 13.2%; in the experiment on SW-620 colon, 28.1%; with MCF7 breast, 43.5%; in the experiment on HCT-116 colon, 23.8%. Besides, the growth with HCC-2998 colon was 58.4%; with KM12 colon, 21.4%.
On to `C#CC(=O)Nc1cccc2c1cc(C)n2-c1nc2c(c(NCc3ccccc3)n1)CCCC2`, for which the growth is -41.4% (active) with T-47D breast; -47.3% (active) in the experiment on BT-549 breast; -81.4% (active) with MDA-MB-435 melanoma; -59.3% (active) with SW-620 colon; -39.8% (active) with MCF7 breast; -70.3% (active) with HCT-116 colon. In addition, the values for the growth with HCC-2998 colon and with KM12 colon were -89.9% (active) and -27.6% (active), respectively.
`O=S(=O)(NCCNc1nccc(-c2c(-c3ccc(F)c(O)c3)nc3occn23)n1)c1ccccc1`: the growth in the experiment on T-47D breast is 71.9%; in the experiment on BT-549 breast, 80.8%; with MDA-MB-435 melanoma, 28.1%; in the experiment with SW-620 colon it was 63.5%; in the experiment with MCF7 breast, 36.5%; in the experiment on HCT-116 colon it was 22.6%. The growth was 62.1% in the experiment on HCC-2998 colon and 52.6% in the experiment with KM12 colon.
Turning to `COC(=O)CCCCCCCCC1(C)C=CC(C(C)O)=CC1` (stereo not given), the growth with T-47D breast was 99.9%; in the experiment with BT-549 breast it was 108%; in the experiment with MDA-MB-435 melanoma it was 112%; in the experiment with SW-620 colon, 91.2%; in the experiment on MCF7 breast, 101%; with HCT-116 colon, 99.7%. Also, the growth with HCC-2998 colon is 98.7%; with KM12 colon, 99.8%.
`Cc1cn(-c2cc(C(=O)Nc3cccc(C#Cc4cccc5[nH]nc(N)c45)c3)cc(C(F)(F)F)c2)cn1`: the growth in the experiment with T-47D breast was 54.2%; with BT-549 breast, 43.2%; in the experiment on MDA-MB-435 melanoma, 41.7%; in the experiment on SW-620 colon it was 43.1%; in the experiment with MCF7 breast it was 64.8%; with HCT-116 colon it was 23.3%. The values for the growth with HCC-2998 colon and with KM12 colon were 62.8% and 64.6%, respectively.
For the compound `COc1c(Cl)cc(Cl)c2ccc(C=C3C(=O)NC(=S)NC3=O)nc12`, the growth in the experiment on T-47D breast was 101%; in the experiment on BT-549 breast it was 90.2%; in the experiment on MDA-MB-435 melanoma, 106%; in the experiment on SW-620 colon, 104%; in the experiment on MCF7 breast, 90.7%; in the experiment with HCT-116 colon it was -76.2% (active). Moreover, the values for the growth in the experiment on HCC-2998 colon and with KM12 colon were 99.2% and 112%, respectively.
`CCOC(=O)C1CC(=O)c2cc(OC)c(OC)cc2C1` (stereo not given): the growth in the experiment with T-47D breast was 115%; in the experiment on BT-549 breast it was 123%; in the experiment on MDA-MB-435 melanoma, 114%; in the experiment on SW-620 colon it was 111%; in the experiment on MCF7 breast, 95.7%; in the experiment with HCT-116 colon, 95.5%. Further, the figures for the growth with HCC-2998 colon and in the experiment with KM12 colon were 101% and 103%, respectively.
